Experimental data from PubChem BioAssay AID1259422 (The Scripps Research Institute Molecular Screening Center, 2018).
Values joined by “and” are separate entries in the source; they are usually repeats but may differ in a detail not shown here. Equal values may be shown once. Among all 640,000 compounds or so, about 9,300 (1.5%) were called active. For the sample, actives were picked, then their nearest neighbours and some compounds at random. Unmarked numbers belong to inactive results. Rule as the data show it: active = inhibition above about 32%; inactive = the rest.

Assay: TEAD-YAP interaction inhibition, primary screen, TEAD-YAP interaction inhibitor project, luminescence, HEK-TIYL cells (AID 1259422);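 also: 0% = median of test compound wells and 100% = reference inhibitor wells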
Conditions: TEAD-Gal4/YAP UAS-luciferase luminescence, at 9.12 µM, hits give high values

| Compound | inhibition |
| --- | --- |
| CCCn1c(SCC(=O)N2CCc3ccccc32)nnc1-c1ccncc1 | -1.7% |
| COc1ccccc1N1CCN(C(=O)c2n[nH]c(=O)c3ccccc23)CC1 | 59% (active) |
| Cc1ccc(-c2cc(C(=O)Nc3ccc(Br)cc3Br)c3ccccc3n2)o1 | -7.27% |
| COc1ccc(C(=O)N/C(=C/c2ccc([N+](=O)[O-])cc2)C(=O)Nc2cc(Cl)cc(Cl)c2)c(Cl)c1 | -19% |
| CNC(=O)C(=O)Nc1cc(OC)ccc1OC | 10.2% |
| COC(=O)C1=C(C)N(CC2CCCO2)C(=O)/C1=C\c1cc(C)n(-c2cccc(C)c2)c1C (configuration not stated) | 0.89% |
| O=C1N=c2ccccc2=C1c1[nH]c(=S)n(-c2ccccc2)c1O | -4.63% |
| Cc1ccc2cc(CN(CCCO)S(=O)(=O)c3ccccc3[N+](=O)[O-])c(=O)[nH]c2c1 | -39.4% |
| COC(=O)c1c(C)oc2ccc(NS(=O)(=O)c3cccc4cccnc34)cc12 | 28.9% |
| CN(CCC(=O)Nc1cccc(F)c1)Cc1ccccc1 | 2.01% |
| Cc1cc(N2CCCC2)nc(Nc2ccc(NC(=O)c3c(F)cccc3Cl)cc2)n1 | 42% (active) |
| COc1ccc(Cl)cc1NC(=S)NC(C)c1ccncc1 (configuration not stated) | 2.52% |
| CS(=O)(=O)N(CC(O)Cn1c2ccccc2c2ccccc21)c1ccccc1I (configuration not stated) | -12.3% |
| O=C(NNS(=O)(=O)c1cccc([N+](=O)[O-])c1)C1CCCCC1 | -1.44% |
| O=C(CO/N=C/c1ccccc1)N=Nc1c(O)[nH]c2ccccc12 | 5.66% |
| CCC(=O)Nc1ccc(-c2nc3ccccc3o2)cc1 | 3.84% |
| CCCCOc1ccc(NS(=O)(=O)c2cc(F)ccc2OC)cc1 | 1.6% |
| N#CCOc1ccc2c(=O)c(Oc3ccc4ccccc4c3)coc2c1 | 5.86% |
| Cc1c(/C=N/NC(N)=S)c2ccccc2n1C | -7.34% |
| CCOc1ccc(C(=O)O/N=C(\N)c2ccc(OC)cc2)cc1OCC | -6.66% |
| CCN1CCSc2ccc(C(=O)NCCCOC)cc21 | 0.64% |
| O=C1NC2(CCN(C(=O)C3CCN3C3CCCCC3)CC2)Nc2ccccc21 (configuration not stated) | 7.24% |
| COc1ccc(Cn2c(SCC(=O)NCCc3ccc(OC)c(OC)c3)nc3ccsc3c2=O)cc1 | 11.1% |

| Compound | inhibition |
| --- | --- |
| CCOC(=O)C1=C(c2ccc(OC)cc2)C(=O)c2ccccc2C1=O | 96% (active) |
| COc1ccc2c(c1)CC(C(=O)Nc1ccc(-c3cn[nH]c3)cc1O[C@H]1CCOC1)CO2 (some centres not stated) | 22.3% |
| S=C(S)NCCc1c[nH]c2ccccc12 | 10.8% |
| CC(=O)Oc1c(C)cc(C)c2ccc(=O)[nH]c12 | -7.29% |
| CCOC(=O)c1c(-c2ccc(Br)cc2)csc1NC(=O)COC | -10.8% |
| CCOc1ccc(NC(=O)c2ccc(Br)c(S(=O)(=O)N3CCCC3)c2)cc1 | 35.5% (active) |
| COc1cc(OC)cc(C(=O)N/N=C(\C)CC(=O)Nc2ccccc2-c2ccccc2)c1 | 51.5% (active) |
| COc1ccc(C(=O)/C=C/Nc2ccccn2)cc1 | 53.5% (active) |
| NC(=O)c1ccc(-c2nccc(NC3CCN(Cc4ccccc4)CC3)n2)cc1 | -1.25% |
| COc1ccc(-c2cc(C(=O)Nc3sc(C)c(C)c3C#N)c3ccccc3n2)cc1OC | -0.22% |
| Nc1nc(=O)n(C2OC(CO)C(O)C2O)cc1Br (configuration not stated) | 5.2% |
| COc1cccc(-n2c(SCC(=O)Nc3cccc(O)c3)nnc2-c2ccncc2)c1 | 1.48% |
| CCc1cc2c(=O)c(-c3ccc4c(c3)OCCCO4)coc2cc1OC(=O)N1CCOCC1 | -8.61% |
| CCOc1ccccc1C1CC(=O)NC2=C1C(=O)CC(c1ccccc1Cl)C2 (configuration not stated) | 36.2% (active) |
| CCOC(=O)c1cnc2nc(NCc3cccc(OC)c3)[nH]n2c1=O | 3.92% |
| CC1=NN(c2ccccc2)C(=O)C1N=Nc1c(C)n[nH]c1C (configuration not stated) | 38.6% (active) |
| CCN(CC)CCOc1ccc(Nc2cc(Nc3ccccc3C(=O)NC)c(C(F)(F)F)cn2)c(OC)c1 | 83.4% (active) |
| CCN(CC)CCNC(=O)c1ccc2c(=O)n(CCN(CC)CC)c(=S)[nH]c2c1 | 18.8% |
| CC(=O)Nc1ccc(Nc2nc(-c3ccccc3)nc3c2ncn3C(C)C)cc1 | 18% |
| CCN1/C(=C/c2ccc3cc(OC)ccc3[n+]2CC)Sc2c1ccc1c2CCCC1 | 87.9% (active) |
| O=[N+]([O-])c1ccc(-c2csc(=NCc3cccnc3)n2-c2ccccc2)cc1 | -0.76% |
| O=C1CCCC2=C1C(c1ccccc1[N+](=O)[O-])C1=C(CCCC1=O)O2 | -1.3% |
| COc1ccc(CCNc2nc(N3CCCC3CO)nc3c2ncn3-c2ccsc2)cc1 (configuration not stated) | 53.3% (active) |

| Compound | inhibition |
| --- | --- |
| COCCOC(=O)C1=C(C)NC2=C(C(=O)CC(c3cccs3)C2)C1c1ccc(C)s1 (configuration not stated) | 16% and 7.86% |
| O=C(NCCc1ccccc1)c1ccc(OC2CCN(C(=O)C3CCCO3)CC2)cc1 (configuration not stated) | 40.4% (active) |
| CCN(c1cccc(C)c1)S(=O)(=O)c1cc(C(=O)Nc2ccc(Oc3ccccc3)cc2)ccc1F | 35.4% (active) |
| CC12C=CC3(O1)C(C(=O)N(CC1CCCO1)C3C(=O)NC1CCCCC1)C2C(=O)Nc1ccc(Cl)c(Cl)c1 (configuration not stated) | 2.66% |
| COc1cccc(NC(=O)CSc2nc(O)c(C)c(=O)n2-c2ccc(F)cc2)c1 | -6.67% |
| O=C(C1CC=CCC1)N1CCn2cnnc2C1 (configuration not stated) | 1.34% |
| Cc1c(Cl)cccc1N1C(=O)c2ccc(Oc3ccc(Nc4ncnc5ccccc45)cc3)cc2C1=O | 2.53% |
| Nc1nc(SCC(=O)Nc2ccc3c(c2)C(=O)c2ccccc2C3=O)n[nH]1 | -48.4% |
| CCc1ccccc1Nc1cc(C)nc2ncnn12 | -7.4% |
| Cc1cc(C)n(CCc2nc3c4ccccc4n(CC(N)=O)c(=O)n3n2)n1 | 4.04% |
| COC(=O)NCC(C)OC(=O)Nc1ccc(C)cc1 (configuration not stated) | -12.2% |
| c1ccc2c(NCCNc3ncnc4sccc34)cccc2c1 | 52.2% (active) |
| CNC(=O)c1cc(F)ccc1Nc1cc(Nc2ccc(NC(C)=O)cn2)ncc1C(F)(F)F | 84.8% (active) |
| Cc1cc(NC(=O)CSc2nc3cc4c(cc3cc2C#N)OCCO4)no1 | 2.38% |
| COC(=O)c1cnc(N(C)C2CCCCC2)c2ccccc12 | 6.67% |
| CCOC(=O)c1c(NC(=O)c2cc([N+](=O)[O-])ccc2Cl)sc(-c2ccccc2)c1C | 8.37% |
| CC(=O)Nc1ccc(Nc2nc(-c3ccc(C(N)=O)cc3)nc3nc[nH]c23)cc1 | 5.81% |
| O=C(NCc1ccccc1)C1CC12CCN(Cc1ccsc1)CC2 (configuration not stated) | 50.1% (active) |
| Cc1[nH]n(-c2ccc([N+](=O)[O-])cc2)c(=O)c1C=NCCN1CCN(C(=O)/C=C/c2ccccc2)CC1 | 13.1% |
| O=C1CCCN1CCCNc1cc(-c2cccs2)ncn1 | -13.2% |
| CCN(CC)C(=O)C1CCCN(c2nc(Nc3ccc(NC(C)=O)cc3)c3ncn(-c4ccsc4)c3n2)C1 (configuration not stated) | 24.3% |
| COc1cc(C(=O)Nc2ccc3nc(N4CCN(c5ncccn5)CC4)cc(C)c3c2)cc(OC)c1OC | 22.2% |
| Cc1cccc(-n2c(SCC(=O)NNC(=O)c3ccco3)nnc2-c2cccnc2)c1C | -0.49% |

| Compound | inhibition |
| --- | --- |
| CC(C)(O)C#CC(O)c1cccc([N+](=O)[O-])c1 (configuration not stated) | -0.86% |
| O=C(Nc1ccc2c(c1)OCCO2)Nc1nnc(N2CCCCCC2)s1 | -9.25% |
| O=C1NC2(CCN(C(=O)CCn3ncc4ccccc43)CC2)Nc2ccccc21 | -11.1% |
| O=C(COC(=O)CSCc1c[nH]c(=O)[nH]c1=O)Nc1nc(-c2ccccc2)cs1 | -38% |
| CCCOC(=O)c1ccc(NC(=O)c2cc(OC)c(OC)c(OC)c2)cc1 | -1.39% |
| N#Cc1c(NC(=O)CSc2ccc([N+](=O)[O-])cn2)sc2c1CCCC2 | -0.26% |
| S=c1[nH]c(-c2ccc(Cl)cc2)cn1-c1cccc(Cl)c1 | -6.64% |
| FC(F)(F)c1cccc(Nc2ccc(Br)cn2)c1 | 9.99% |
| CCOC(=O)c1c(NC(=O)CN2CCCC2)sc(C)c1-c1ccccc1 | 4.43% |
| CCCCCCOc1cccc(NC(=O)Cn2c(-c3nonc3N)nc3ccccc32)c1 | 10.4% |
| Cc1ncn(-c2ccc(Nc3ncc(-c4cnn(C)c4)c(-c4cnn(C)c4)n3)cc2)n1 | -5.05% |
| CC(=O)N1CCc2cc(S(=O)(=O)NC3CCCCC3)ccc21 | 10.8% |
| CCOC(=O)C1=C(C)N(c2ccc(C)cc2)C(=O)/C1=C\c1ccc(OC)cc1 | -0.27% |
| CCC(C)NC(=O)C(C(F)(F)F)(C(F)(F)F)C(F)(F)F (configuration not stated) | 4.25% |
| CCN1/C(=C/c2ccc3cc(C)ccc3[n+]2CC)Sc2ccc(OC)cc21 | 83.3% (active) |
| CC[C@H]1CN2CCc3cc(OC)c(OC)cc3[C@@H]2C[C@@H]1C[C@H]1NCCc2cc(OC)c(OC)cc21 | 99.4% (active) and 101% (active) |
| O=C(CNC1CCCC1)NCc1ccc2c(c1)OCO2 | -2.55% |
| c1ccc(N2CCN(N=C3c4ccccc4-c4ccccc43)CC2)nc1 | -13.3% |
| CCC(C)c1ccccc1NC(=O)C(C)Cl (configuration not stated) | -3.45% |
| O=C(c1ccccc1F)N1CCc2nnc(Cc3ccccc3)n2CC1 | 6.95% |
| COc1ccccc1C(=O)Nc1nc(-c2ccccc2)c(C)s1 | -3.33% |
| CCOc1ccc(-n2c(-c3ccc4c(c3)OCCO4)c[n+]3c2CCCCC3)cc1 | 85.2% (active) |
| CCOc1ccc(NCCC(=O)c2ccc3c(c2)OCO3)cc1 | 6.84% |
